Compound activity deposited in PubChem by National Center for Advancing Translational Sciences (NCATS).
Compounds with a hit are over-represented: about 9.2% of the library has one in this group of screens.
NPC1 promoter act: NPC1 promoter activation; Huh7 NPC1 promoter luciferase reporter, 24 h; Potency, µM (highest dose often 9.22 µM), inactives show at the highest dose activation, usual class: activators; 320,000 tested, 2.4% active; also: % of control where 0% means no effect; nearly all actives have a fitted effect of over 60% in size
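Huh7 reporter cells (NPC1 promoter driving luciferase) are dosed with compound for 24 h at 37 °C, 5% CO2; luciferase detection reagent is then added and luminescence measured after 10 min at ambient temperature.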
ELG1 repair inh: ELG1-dependent DNA repair inhibition; 330,000 tested, 2.3% active; HEK293T ELG1-luciferase reporter, luminescence, 16 h; DNA damage induced by 5-fluorouridine; Potency, µM (series often up to 46.1 µM), without a hit: at the top dose activity change, negative = inhibition, actives largely listed as inhibitors; also: % is scaled to controls: 0 for no effect and ±100 for the full control effect; nearly all actives have a fitted effect of over 55% in size
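Step one: seed 2,000 cells per well. Step two: pin-transfer compound or DMSO alongside 5-fluorouridine. Step three: incubate 16 hr, 37 °C, 5% CO2. Step four: add ONE-Glo, wait 30 min, read luminescence.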
FLuc counter: inhibits or activates purified firefly luciferase, miR-21 counter-screen. P08659. purified FLuc, Km substrates, luminescence inhibition. 360,000 tested, 6.9% active. Potency, µM (highest dose often 57.5 µM), for inactives: at the top dose activity change, negative = inhibition, most hits filed as inhibitors;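 also: plate controls were vehicle for no effect and reference inhibitor for full effect; nearly all actives have a fitted effect of over 55% in size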
Target sequence (P08659 whole entry, looked up): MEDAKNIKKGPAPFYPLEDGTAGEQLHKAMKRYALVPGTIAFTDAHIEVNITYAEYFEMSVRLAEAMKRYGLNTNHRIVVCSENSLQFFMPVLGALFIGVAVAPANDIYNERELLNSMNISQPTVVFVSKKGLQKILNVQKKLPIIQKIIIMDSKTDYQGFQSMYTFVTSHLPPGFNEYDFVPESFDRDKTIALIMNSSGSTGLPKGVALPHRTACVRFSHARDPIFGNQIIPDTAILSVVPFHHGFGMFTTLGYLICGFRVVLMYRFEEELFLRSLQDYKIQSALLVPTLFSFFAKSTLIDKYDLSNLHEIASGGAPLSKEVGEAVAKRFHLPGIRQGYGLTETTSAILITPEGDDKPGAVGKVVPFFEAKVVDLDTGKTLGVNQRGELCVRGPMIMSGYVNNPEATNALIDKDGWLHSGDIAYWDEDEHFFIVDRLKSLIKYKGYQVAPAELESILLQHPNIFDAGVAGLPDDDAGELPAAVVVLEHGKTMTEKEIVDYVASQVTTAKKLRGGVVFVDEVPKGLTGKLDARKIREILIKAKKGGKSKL
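Biochemical qHTS of compounds, final roughly 60 µM downward over six points, against 10 nM purified firefly luciferase using Km concentrations of substrates (10 uM D-luciferin, 10 uM ATP) in Tris acetate pH 7.5 buffer; luminescence output.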
ELG1 genotoxic: induces genotoxicity in HEK293T cells with luciferase-tagged ELG1. 330,000 tested, 1.3% active. HEK293T ELG1-luciferase reporter, luminescence, 16 h. Potency, µM (titrated, usually from 46 µM), inactives show top-dose activity change, positive = activation, most hits filed as activators; also: % of control where 0% means no effect; nearly all actives have a fitted effect of over 60% in size
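After overnight (16 hr) compound treatment at 37 °C, ELG1-luciferase HEK293T cells were lysed with ONE-Glo; luminescence quantified 30 min later at room temperature.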
Rab9 promoter act: Rab9 promoter activation. Huh7 Rab9 promoter-luciferase reporter, luminescence, 24 h. Potency, µM (highest dose often 9.22 µM), for the others: at the highest dose activation, negative = inhibition, most hits filed as activators. 320,000 tested, 2.8% active; also: % of control where 0% means no effect; nearly all actives have a fitted effect of over 60% in size
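Rab9 promoter-driven luciferase in stably transfected Huh7 cells; 1500 cells/well rested 2 h, exposed to compound in DMSO for 24 h at 37 °C, 5% CO2. Luminescence read 10 min after adding luciferase reagent at ambient temperature.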
SMN2 splice up: SMN2 splice variant enhancement; HEK293 SMN2-luciferase splicing reporter, luminescence, 30-36 h; Potency, µM (highest dose often 46.1 µM), inactives show at the highest dose activity change, positive = activation, usual class: activators; 210,000 tested, 2.8% active; also: % of control where 0% means no effect; nearly all actives have a fitted effect of over 55% in size
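HEK293 cells carry an SMN2 […]–luciferase reporter in which exon 7 inclusion puts luciferase in frame. Cells were plated 10-12 h before compound addition, then incubated 30-36 h at 37C. ONE-Glo luminescence was read; sodium butyrate at 4.5 mM final served as control.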
Active calls of the source: *; ? = inconclusive; nt = no result shown; [ ] = dose if it differs, or a comment. Calls follow the shape of the dose curve; as a rule, active = well fitted curve in the direction sought with a large enough effect; inconclusive = small, poorly fitted or top-dose-only effect, or another doubt; inactive = no such curve, though single readings can be large; an effect the other way counts as inactive or inconclusive. Potency is read from the fitted curve at half-maximal effect.

SMILES	NPC1 promoter act	ELG1 repair inh	FLuc counter	ELG1 genotoxic	Rab9 promoter act	SMN2 splice up
O=C(Nc1ccc(OC(F)(F)F)cc1)N1CCN(c2ccnc3cc(Cl)ccc23)CC1	-1.2%	18.3µM*	2.5%	-14.5%	-9.5%	nt
COc1ccccc1NC(=O)Nc1nc(CC(=O)N2CCN(c3ccccc3OC)CC2)cs1	-11.9%	?	16.9µM*	-10.9%	-0.9%	nt
CCN(c1ccc(OCC(=O)OCC(=O)c2c(N)n(C)c(=O)n(C)c2=O)cc1)S(=O)(=O)c1ccccc1	3.3%	?	12µM*	-1.0%	8.8%	1.0%
Cc1cccc(N2CC(C(=O)NCC3COc4ccccc4O3)CC2=O)c1C (stereo unspecified)	-0.3%	-7.2%	3.5%	-0.3%	-3.3%	nt
O=C(CCCn1nnnc1CN1CCOCC1)N1CCC(c2ccccc2Cl)C1 (stereo unspecified)	-13.9%	9.1%	-2.5%	-1.0%	-1.8%	nt
C=CCn1cnc2c(nnn2-c2ccc(Cl)cc2)c1=O	1.9%	-15.3%	-4.1%	-2.8%	6.0%	-19.0%
CCOc1ccccc1N(CC)C(=O)c1nn(C)c2c1CSc1ccccc1-2	-4.3%	9.2µM*	0.0%	-5.3%	2.2%	nt
CCC(=O)N(Cc1cc2ccccc2[nH]c1=O)C(C)C	-3.7%	0.0%	0.3%	23.1µM*	15.6%	-34.0%
O=Nc1ccc(O)c2ncccc12	-31.7%	?	-7.8%	?	-37.3%	nt
Clc1ccc(NCc2cccnc2)cc1	-4.5%	6.9%	-6.4%	2.6%	8.2%	nt
C[C@@H]1[C@H](O)[C@@H](C)/C=C/C=C/C=C/C=C/C=C/C=C/C=C/[C@H](O[C@@H]2O[C@H](C)[C@@H](O)[C@H](N)[C@@H]2O)C[C@@H]2O[C@](O)(C[C@@H](O)C[C@@H](O)[C@H](O)CC[C@@H](O)C[C@@H](O)CC(=O)O[C@H]1C)C[C@H](O)[C@H]2C(=O)O	nt	nt	nt	nt	nt	-4.8%
Cc1ccc2[nH]c(=O)c(CN(Cc3ccco3)S(=O)(=O)c3c(C)ccc4nsnc34)cc2c1	-4.6%	?	2.6%[2.3 µM]	-14.1%	-16.9%	7.94µM*
COc1ccccc1C(CNC(=O)c1ccc(NS(=O)(=O)c2ccc3c(c2)OCCO3)cc1)N(C)C (stereo unspecified)	-0.6%	-0.3%	7.1%	-0.5%	-4.2%	nt
Clc1nc2ccccc2cc1-c1nnn(-c2ccccc2)n1	3.16µM*	?	2.39µM*	16.4µM*	1.58µM*	nt
COc1ccc(C2C(C(=O)N3CCN(c4ccccc4)CC3)c3ccccc3C(=O)N2C)cc1OC (stereo unspecified)	0.9%	7.6%	1.5%	0.3%	-1.0%	5.8%
O=C(NNc1ccc([N+](=O)[O-])cc1)Nc1ccccc1	3.0%	-0.1%	21.3µM*	3.2%	-0.5%	nt
O=C(O)CCCC(=O)Nc1ccc(N2CCCC2)cc1	3.8%	10.3%	15.1µM*	0.7%	6.2%	-11.8%
Cc1cccc(-n2ncc3c(NC4CCCCC4)ncnc32)c1	4.47µM*	?	1.51µM*	?	2µM*	?
O=C(CNC(=O)c1ccccc1F)OCc1nc2ccccc2s1	-1.5%	?	16.9µM*	13.8%	4.2%	15.2%
Cc1ccc(C(=O)Nc2ccc(C(=O)N/N=C/c3c[nH]c4ccccc34)cc2)cc1	10.9%	?	?	2.6%	1.6%	9.9%
COc1ccc(S(=O)(=O)NCCCO)cc1-c1nnc2c3ccccc3c(C)nn12	nt	nt	-3.0%	nt	nt	7.4%
CCC12CN3CC(C)(CN(C1)C3c1c(C)n(C)c3ccccc13)C2=O (stereo unspecified)	nt	nt	-2.3%	nt	nt	10.7%
COc1ccc(-c2csc(N3C(=N)SCC3=O)n2)cc1	0.447µM*	?	0.426µM*	1.64µM*	0.398µM*	1µM*
COc1ccc2c(c1)OC/C(=C/c1cccs1)C2=O	?	?	0.426µM*	11.6µM*	?	nt
Nc1cccc2c1C(=O)N(CCOc1ccc(F)cc1)C2=O	1.78µM*	?	2.69µM*	2.06µM*	1.58µM*	nt
SMILES	NPC1 promoter act	ELG1 repair inh	FLuc counter	ELG1 genotoxic	Rab9 promoter act	SMN2 splice up
CCN(CC)CCN(C(=O)C1=COCCO1)c1nc2c(OC)ccc(OC)c2s1	4.2%	1.5%	-3.4%	-1.0%	-0.6%	nt
CSCc1ccc(C(=O)NCc2ccccc2)cc1	8.5%	?	26.9µM*	2.6%	-3.1%	15.9%
COc1ccc2cc3cc(C(=O)NCCc4ccccc4)sc3nc2c1Cl	nt	nt	-0.7%	nt	nt	nt
N#Cc1cccc(NC(=O)CCNS(=O)(=O)c2ccc3c(c2)CCN3C(=O)C2CC2)c1	nt	nt	-0.5%	nt	nt	nt
COc1ccc(-c2ccc(SC)nn2)cc1	0.501µM*	?	1.51µM*	-8.3%	0.1µM*	1.78µM*
Cn1c2ccccc2c(=O)c2cc(C#CC3(O)CCCCC3)ccc21	?	?	0.0757µM*	0.116µM*	?	nt
O=C1CCC(C(=O)N2CCN(c3ccccc3)CC2)CN1CC1CCCCC1 (stereo unspecified)	3.4%	6.0%	5.0%	0.6%	0.1%	nt
CCCc1c2c(cc3c(=O)cc(C(=O)OCC)oc13)CCCC2	-2.3%	0.0%	0.0%	-3.1%	-6.5%	nt
Cc1ccc2c(c1)c(N1CCCC1=O)c(C(=O)Nc1ccc(F)cc1F)n2C	nt	nt	-1.5%	nt	nt	nt
CCCCC#Cc1ccc2c(c1)COc1c3ccccc3nn1-2	0.355µM*	?	2.69µM*	?	7.08µM*	nt
COC(=O)c1c(C)[nH]c(C(=O)OCC(=O)c2ccc(C)s2)c1C	nt	?	nt	12.7%	nt	nt
COC(=O)C(CCSC)Nc1ncnc2onc(-c3ccc(F)cc3)c12 (stereo unspecified)	nt	nt	1.1%	nt	nt	-9.0%
CCOc1ccc(NC(=O)CN(C)C(=O)CSCc2ccc(C)cc2)cc1OCC	2.9%	7.3µM*	0.0%	-15.5%	-0.7%	nt
CCOc1ccccc1NC(=S)NC(=O)c1ccco1	-0.4%	7.0%	?	1.3%	3.5%	nt
CC(OC(=O)CN1C(=O)c2ccccc2C1=O)C(=O)N(C)c1ccccc1 (stereo unspecified)	-1.6%	1.8%	-0.8%	2.1%	-4.9%	nt
COc1ccc(NC(=O)c2ccc(-c3ccccc3C(F)(F)F)o2)cc1	8.5%	?	19µM*	9.0%	3.5%	-0.7%
CCc1ccc(NC(=O)c2cnccn2)cc1	1.26µM*	?	5.36µM*	?	1.26µM*	nt
O=C(O)c1ccccc1Nc1ccccc1C(=O)O	6.3%	-1.5%	-0.5%	4.4%	9.0%	-4.0%
O=S(=O)(Cc1ccccc1)NCC1CCCN(Cc2ccc(F)c(F)c2)C1 (stereo unspecified)	-1.9%	8.9%	-2.7%	-0.6%	-3.7%	nt
